# Several values for one entry are separate records, joined by “and”; a condition that tells them apart may be missing. Identical values can stand only once. Results filed as inconclusive are left out. Activity calls are given as the source filed them. How the source made its calls: active means hit-call score of the fitted dose curve at least 0.9, where 1 is the maximum; inconclusive means response in the unintended direction; inactive means score below 0.9.
# Experiment: TOX21_p53_BLA_p5_viability: Viability Assessment in the Tox21 HCT-116 p53 Agonism Beta-lactamase Assay, Phase 5 (AID 2283600)
# Text: TOX21_p53_BLA_p5 is a cell-based, single-readout assay that uses HCT116, a human intestinal cell line, […] in a 1536-well plate.TOX21_p53_BLA_p5_viability is an assay readout measuring cellular ATP content and detected with CellTiter-Glo Luciferase-coupled ATP quantitation.TOX21_p53_BLA_p5_viability used a type of viability reporter where loss-of-signal activity can be used to understand changes in the cell viability. Furthermore, this assay endpoint can be referred to as a secondary readout, because this assay has produced multiple assay endpoints where this one serves a viability function. To generalize the intended target to other relatable targets, this assay endpoint is annotated to the cell cycle intended target family, where the subfamily is cytotoxicity.
# Thawing Method: Place 14 mL of pre-warmed thaw medium into a 15 mL of conical tub. Remove the vial of cells to be thawed from liquid nitrogen and thaw rapidly by placing at 37C in a water bath with gentle agitation for 1-2 minutes. Decontaminate the vial by wiping with 70% ethanol before opening in a biological safety cabinet. Transfer the vial contents drop-wise into 14 mL of thaw medium in a sterile 15-mL conical tub. Centrifuge cells at 900 rpm for 4 minutes and resuspend in thaw medium. Transfer contents to the T75 tissue culture flask containing Thaw Medium and place flask in a humidified 37C/5% CO2 incubator. Switch to growth medium at first passage.Propagation Method: Aspirate medium, rinse once in DPBS, add 0.25% Trypsin/EDTA and swirl to coat the cell evenly. Add an equal volume of Growth Medium to inactivate Trypsin after 2-3 minutes incubation at 37C. Centrifuge cells at 900 rpm for 4 minutes and resuspend in growth medium. Cell should be passage or fed at least twice a week.Assay Protocol: Harvest cells from culture in growth medium and resuspend in assay medium. 2.2 Dispense 4000 cells/5 uL/well into 1536-well black/clear bottom plates using a Multidrop dispenser. After the cells were incubated at 37C for 5 hours, 23 nL of compounds dissolved in DMSO were transferred to the assay plate by a PinTool resulting in a 217-fold dilution. Incubate the plates for 16 hours at 37C, 5% CO2. Add 1 uL of 6X LiveBLAzer FRET B/G (CCF4-AM) Substrate Mixture to each well using a BioRAPTR dispenser and incubate the plates at room temperature for 2 hours. Measure fluorescence intensity at 460 and 530 nm emission and 405 nm excitation by an Envision detector. Data is expressed as the ratio of 460nm/530nm emissions. Add 4 uL of Cell-titer Glo to each well using BioRAPTR and incubate the plates at room temperature for […]. For cell viability readout that measures cytotoxicity, 4 ul/well of CellTiter-Glo reagent was added into the assay plates using a Flying Reagent Dispenser. After 30 min incubation at room temperature, the luminescence intensity in the plates was measured using a ViewLux plate reader.
SMILES,outcome,AC50
Cc1ccc(S(=O)(=O)NCl)cc1,inactive,
CCN(CC)c1ccc2c(C)cc(=O)oc2c1,inactive,
O=C(C=Cc1ccccc1)OCC=Cc1ccccc1,inactive,
FC(F)(F)C(F)(F)C(F)(F)C(F)(F)CCI,inactive,
CCCCCCOC(=O)c1ccccc1,inactive,
CCc1ccc(C(c2ccc(CC)cc2)C(Cl)Cl)cc1,inactive,
CCCCCCCCCCCCCCCC[N+](C)(C)Cc1ccccc1,,57.9 µM (active) and 23 µM (active)
CC(CCl)OP(=O)(OC(C)CCl)OC(C)CCl (stereo not given),inactive,
CCCCCCOC(=O)c1ccccc1O,inactive,
CCCCOc1ccc(N)cc1,inactive,
CNC(=S)NC,inactive,
COC(=O)C1CCC(C(=O)OC)CC1 (stereo not given),inactive,
O=S(=O)(O)c1ccc2ccccc2c1,inactive,
O=C(OCCOCCOCCOC(=O)c1ccccc1)c1ccccc1,inactive,
C#C[C@]1(O)CC[C@H]2[C@@H]3CCc4cc(OC)ccc4[C@H]3CC[C@@]21C,inactive,
c1ccc(B(c2ccccc2)c2ccccc2)cc1,inactive,
CCC(=O)OCCc1ccccc1,inactive,
CN(C)Cc1ccccc1O,inactive,
CC(Cc1ccc(O)c(O)c1)C(C)Cc1ccc(O)c(O)c1 (stereo not given),inactive,
Nc1ccc(S(=O)(=O)Nc2nccs2)cc1,inactive,
C1COCCN1,inactive,
Nc1ccc([N+](=O)[O-])cc1O,inactive,
C(=C(c1ccccc1)c1ccccc1)c1ccccc1,inactive,
CCCCCC=O,inactive,
OC[C@@H](O)[C@@H](O)[C@H](O)[C@@H](O)CO,inactive,

# Source: PubChem BioAssay (EPA / NIEHS)
